{
  "source": "paper PMC4336329",
  "about": "(PLoS ONE, 2015)",
  "note": "The whole screen tested about 310,000 compounds, of which about 14,000 (4.5%) showed an effect of 50% or more. Effects have a minus sign here. This is one part of a sample in which strong results are shown more often than they occur.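 Also: peak tail current of the secondary pulse compared with the same well before compound.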",
  "data": [
    {"target": "human ether-à-go-go-related gene (hERG) potassium channel (human, UniProt Q12809)", "sequence (Q12809 whole entry, looked up)": "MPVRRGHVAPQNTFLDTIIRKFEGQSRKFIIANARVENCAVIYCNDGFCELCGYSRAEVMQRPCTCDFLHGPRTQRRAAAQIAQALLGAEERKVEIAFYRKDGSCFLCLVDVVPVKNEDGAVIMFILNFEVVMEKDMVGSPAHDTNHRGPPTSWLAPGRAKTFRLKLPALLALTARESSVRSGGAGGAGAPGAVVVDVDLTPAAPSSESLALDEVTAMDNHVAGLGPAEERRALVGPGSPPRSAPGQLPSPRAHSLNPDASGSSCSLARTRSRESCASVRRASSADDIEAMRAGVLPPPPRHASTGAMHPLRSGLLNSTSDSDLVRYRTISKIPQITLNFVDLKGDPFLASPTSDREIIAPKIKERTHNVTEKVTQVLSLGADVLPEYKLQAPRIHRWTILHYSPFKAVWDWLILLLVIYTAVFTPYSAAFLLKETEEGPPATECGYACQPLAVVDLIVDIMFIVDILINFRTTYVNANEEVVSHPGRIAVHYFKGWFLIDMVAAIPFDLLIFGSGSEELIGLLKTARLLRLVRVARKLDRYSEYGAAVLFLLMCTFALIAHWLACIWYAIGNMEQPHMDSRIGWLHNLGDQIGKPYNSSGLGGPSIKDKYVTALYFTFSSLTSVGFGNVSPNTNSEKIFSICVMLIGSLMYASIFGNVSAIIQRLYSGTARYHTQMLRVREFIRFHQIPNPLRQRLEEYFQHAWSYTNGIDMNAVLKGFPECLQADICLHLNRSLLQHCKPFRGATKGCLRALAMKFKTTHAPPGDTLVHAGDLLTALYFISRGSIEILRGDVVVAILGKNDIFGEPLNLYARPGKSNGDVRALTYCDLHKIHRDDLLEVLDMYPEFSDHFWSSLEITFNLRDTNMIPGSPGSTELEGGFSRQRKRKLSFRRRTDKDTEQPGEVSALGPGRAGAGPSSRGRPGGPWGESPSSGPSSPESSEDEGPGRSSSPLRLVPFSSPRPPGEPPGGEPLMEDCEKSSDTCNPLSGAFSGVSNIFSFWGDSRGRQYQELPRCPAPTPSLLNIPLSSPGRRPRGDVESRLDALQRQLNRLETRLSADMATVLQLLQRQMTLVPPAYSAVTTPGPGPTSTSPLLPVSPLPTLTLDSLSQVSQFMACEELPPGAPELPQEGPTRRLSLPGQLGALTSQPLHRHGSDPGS", "experiment": "primary screen, population patch clamp on CHO cells stably expressing hERG; higher = less effect of the substance", "units": {"hERG current change (%, negative = inhibition) at 10uM": "%"}, "values": [
      {"smiles": "Cc1cccc(N2CCN(C(=O)Cn3ccc4ccccc4c3=O)CC2)c1C", "hERG current change (%, negative = inhibition) at 10uM": -23.1},
      {"smiles": "CCOC(=O)c1ccc(NC(=O)C2CCN(C(=O)c3ccc(OC)c(OC)c3)CC2)cc1", "hERG current change (%, negative = inhibition) at 10uM": -58.7},
      {"smiles": "CS(=O)(=O)N(CC(=O)NCCSCc1c(F)cccc1Cl)c1cccc([N+](=O)[O-])c1", "hERG current change (%, negative = inhibition) at 10uM": -15.9},
      {"smiles": "CC(=O)N1CCc2c(sc3c2c(=O)n(Cc2ccccc2)c(=O)n3CC(=O)NCC2CCCO2)C1", "note": "(stereo not shown)", "hERG current change (%, negative = inhibition) at 10uM": -21.6},
      {"smiles": "Cc1cc(N2CCN(C)CC2)nc2ccc(NC(=O)CCC3CCCC3)cc12", "hERG current change (%, negative = inhibition) at 10uM": -74.6},
      {"smiles": "Cc1ccc(Oc2ccccc2NC(=O)CN2C(=O)NC3(CCCC3)C2=O)cc1", "hERG current change (%, negative = inhibition) at 10uM": 11},
      {"smiles": "CNC(=S)Nc1cc(Cl)ccc1Oc1ccccc1", "hERG current change (%, negative = inhibition) at 10uM": -6.86},
      {"smiles": "Cc1ccc(N2CC(C(=O)NCc3n[nH]c(=O)c4ccccc34)CC2=O)cc1", "note": "(stereo not shown)", "hERG current change (%, negative = inhibition) at 10uM": -23.8},
      {"smiles": "C/C=C/c1ccc(OCC(O)CN2CCCCCCC2)c(OC)c1", "note": "(stereo not shown)", "hERG current change (%, negative = inhibition) at 10uM": -35.4},
      {"smiles": "CCC(=O)Nc1nnc(SCC(=O)N2c3ccccc3CC2C)s1", "note": "(stereo not shown)", "hERG current change (%, negative = inhibition) at 10uM": 5.26},
      {"smiles": "Cc1ccc(OCCCn2ccnc2)c([N+](=O)[O-])c1", "hERG current change (%, negative = inhibition) at 10uM": -34.4},
      {"smiles": "CN(C)S(=O)(=O)c1cc(NC(=O)CN2CCOCC2)ccc1Cl", "hERG current change (%, negative = inhibition) at 10uM": 17.7},
      {"smiles": "COC(=O)c1ccc(NC(=O)CN2CCN(S(=O)(=O)c3ccc(Br)cc3)CC2)cc1", "hERG current change (%, negative = inhibition) at 10uM": -31.4},
      {"smiles": "O=C(NCC(=O)N(c1ccc(Cl)cc1)C(C(=O)NC1CCCC1)c1ccncc1)c1ccco1", "note": "(stereo not shown)", "hERG current change (%, negative = inhibition) at 10uM": -5.29},
      {"smiles": "COc1cc(C)ccc1OCCOc1c(C)cccc1Cl", "hERG current change (%, negative = inhibition) at 10uM": 2.01},
      {"smiles": "CCOc1cccc(CN2CCCC(C(=O)c3cccc(C(F)(F)F)c3)C2)c1O", "note": "(stereo not shown)", "hERG current change (%, negative = inhibition) at 10uM": -67.9},
      {"smiles": "CCOc1ccc(CNn2nnnc2N)cc1", "hERG current change (%, negative = inhibition) at 10uM": -6.35},
      {"smiles": "COc1cc(CNCCO)cc(Br)c1OCc1cccs1.Cl", "hERG current change (%, negative = inhibition) at 10uM": -8.81},
      {"smiles": "COc1ccc(C(CNC(=O)C(C)(C)Oc2ccc(Cl)cc2)N2CCCC2)cc1", "note": "(stereo not shown)", "hERG current change (%, negative = inhibition) at 10uM": -50.1},
      {"smiles": "CCN1C(=O)C2C(C1=O)N1C(c3cccs3)C3C(=O)N(CC)C(=O)C3N1C2c1cccs1", "note": "(stereo not shown)", "hERG current change (%, negative = inhibition) at 10uM": 15.7},
      {"smiles": "O=c1[nH]c(=O)n(-c2ccc(Cl)cc2)c(O)c1C=NCCN1CCCCC1", "hERG current change (%, negative = inhibition) at 10uM": 2.13},
      {"smiles": "COc1ccc(C(=O)NCC(C)NC(=O)c2ccc(OC)c(OC)c2)cc1OC", "note": "(stereo not shown)", "hERG current change (%, negative = inhibition) at 10uM": 13.8},
      {"smiles": "Cc1cc2c3c(c1C)C(=O)C(=O)N3C(C)(C)CC2C", "note": "(stereo not shown)", "hERG current change (%, negative = inhibition) at 10uM": 6.5},
      {"smiles": "CC(=O)n1cc([C@H]2C=C(C(=O)Nc3ccccc3)O[C@@H](OCCCCO)C2)c2ccccc21", "hERG current change (%, negative = inhibition) at 10uM": -25},
      {"smiles": "COc1ccc(CNc2ccc(Cl)cc2)cc1Cn1ccnc1", "hERG current change (%, negative = inhibition) at 10uM": -20.3},
      {"smiles": "COc1nnc(-c2ccc(C)c(S(=O)(=O)NCC3CCCO3)c2)c2ccccc12", "note": "(stereo not shown)", "hERG current change (%, negative = inhibition) at 10uM": -69.5},
      {"smiles": "CC(C)(C)NC(=O)Cn1nnc(-c2cccs2)n1", "hERG current change (%, negative = inhibition) at 10uM": -4.07},
      {"smiles": "Cc1cccc(NC(=O)c2ccc(Cl)c(S(=O)(=O)N3CCCCCC3)c2)n1", "hERG current change (%, negative = inhibition) at 10uM": -25.1},
      {"smiles": "Oc1cccc(C2c3[nH]c4ccccc4c3CCN2Cc2ccc3c(c2)CCO3)c1", "note": "(stereo not shown)", "hERG current change (%, negative = inhibition) at 10uM": 9.6},
      {"smiles": "O=C(CSc1nnc(Cn2cnc3ccccc32)o1)c1ccccc1", "hERG current change (%, negative = inhibition) at 10uM": -7.21},
      {"smiles": "O=C(CCN1CCN(S(=O)(=O)c2ccc(Br)cc2)CC1)Nc1ccccc1F", "hERG current change (%, negative = inhibition) at 10uM": -31.2},
      {"smiles": "COCc1ccc(C(=O)N2CCCC(Nc3ccc(C(C)C)cc3)C2)o1", "note": "(stereo not shown)", "hERG current change (%, negative = inhibition) at 10uM": -0.274},
      {"smiles": "CCCN1CCN(C(=O)C2CCCN(c3ncnc4c3nc3n4CCCCC3)C2)CC1", "note": "(stereo not shown)", "hERG current change (%, negative = inhibition) at 10uM": -1.04},
      {"smiles": "Cc1cccc(OCC(O)CN2CC3(C)CC2CC(C)(C)C3)c1", "note": "(stereo not shown)", "hERG current change (%, negative = inhibition) at 10uM": -67.6},
      {"smiles": "CN(C)CCN(C(=O)c1ccc2ccccc2c1)c1nc2c(F)cccc2s1.Cl", "hERG current change (%, negative = inhibition) at 10uM": -10.2},
      {"smiles": "COc1ccc(-c2[nH]ncc2/C=N/NC(=O)c2ccncc2)c(OC)c1", "hERG current change (%, negative = inhibition) at 10uM": 13.8},
      {"smiles": "Cc1ccc(N(C(=O)Cc2cccs2)C(C(=O)NCC2CCCO2)c2ccncc2)cc1", "note": "(stereo not shown)", "hERG current change (%, negative = inhibition) at 10uM": 11.5},
      {"smiles": "Cc1cccc(NC(=O)/C(=C\\c2cccs2)NC(=O)c2ccccc2)c1", "hERG current change (%, negative = inhibition) at 10uM": -51.7},
      {"smiles": "COc1cccc(N2CCN(C(c3ccccn3)c3nnnn3C(C)(C)C)CC2)c1", "note": "(stereo not shown)", "hERG current change (%, negative = inhibition) at 10uM": 1.38},
      {"smiles": "COc1ccc(C(=O)N2CCCC(Nc3ccc(C)c(C)c3)C2)c(OC)n1", "note": "(stereo not shown)", "hERG current change (%, negative = inhibition) at 10uM": -17.7},
      {"smiles": "O=c1cccc2n1CC1CC2CN(C(c2ccccc2)c2sc3ncnn3c2O)C1", "note": "(stereo not shown)", "hERG current change (%, negative = inhibition) at 10uM": 15.1},
      {"smiles": "Cc1cccc(OCc2n[nH]c(=S)n2Cc2ccccc2)c1", "hERG current change (%, negative = inhibition) at 10uM": 11.8},
      {"smiles": "Cc1oc(-c2ccc(Cl)cc2)nc1CN1CCC(C(=O)NCC2CCCO2)CC1", "note": "(stereo not shown)", "hERG current change (%, negative = inhibition) at 10uM": -70.1},
      {"smiles": "O=C(Nc1ccc2c(c1)OCCO2)c1cnn(-c2ccccc2)n1", "hERG current change (%, negative = inhibition) at 10uM": -6.02},
      {"smiles": "COc1cccc(=O)c2c(C)n(C)c(C)c12", "hERG current change (%, negative = inhibition) at 10uM": -24.7},
      {"smiles": "NNc1n[nH]c(=S)n1N", "hERG current change (%, negative = inhibition) at 10uM": 15.2},
      {"smiles": "COc1ccc(CNC(=O)COC(=O)c2cc(-c3ccc(Cl)s3)nc3ccccc23)cc1", "hERG current change (%, negative = inhibition) at 10uM": 1.05},
      {"smiles": "CCc1ccc(-c2nc(CN3CCC(C(=O)NCc4ccco4)CC3)c(C)o2)cc1", "hERG current change (%, negative = inhibition) at 10uM": -66.3},
      {"smiles": "CCn1c(SCC(=O)NCc2ccco2)nnc1-c1cccs1", "hERG current change (%, negative = inhibition) at 10uM": -8.86},
      {"smiles": "COc1ccccc1C(CNc1ncnc2sc(C)c(C)c12)N(C)C", "note": "(stereo not shown)", "hERG current change (%, negative = inhibition) at 10uM": -55.4},
      {"smiles": "O=C(C1=NN[C@@H]2C(=O)N(Cc3ccccc3)C(=O)[C@H]12)c1ccc([N+](=O)[O-])cc1", "hERG current change (%, negative = inhibition) at 10uM": -50.2},
      {"smiles": "CC(C)c1onc(C(=O)N2CCN(c3ccc(F)cc3)CC2)c1[N+](=O)[O-]", "hERG current change (%, negative = inhibition) at 10uM": -19.9}
    ]}
  ]
}
